Laboratory results: PubChem BioAssay AID504332 (National Center for Advancing Translational Sciences (NCATS), 2011)
Several values for one entry are separate records, joined by “and”; a condition that tells them apart may be missing. Equal values may be shown once. Screen size: about 350,000 compounds; about 31,000 (8.9%) were called active. About 15% were inconclusive and are not listed. The call rests on the fitted dose curve; in most records, active means well fitted inhibition curve with a large enough effect; inconclusive means small, poorly fitted or top-dose-only effect; inactive means no such curve, though single readings can be large or run the other way. What follows is part of a selection rich in actives, with near analogues and random picks from the rest. Some compounds were tested as several samples or in several runs, with calls that do not always agree.

target: Histone-lysine N-methyltransferase EHMT2 (Homo sapiens) (UniProt Q96KQ7); test: qHTS Assay for Inhibitors of Histone Lysine Methyltransferase G9a; details: G9a H3K9 monomethylation, AlphaScreen, 2 h; series mostly up to 59 µM; activity, negative = inhibition: at the top concentration; further: nearly all actives have a fitted effect of over 75% in size
Sequence (Q96KQ7 913-1193 limits assumed): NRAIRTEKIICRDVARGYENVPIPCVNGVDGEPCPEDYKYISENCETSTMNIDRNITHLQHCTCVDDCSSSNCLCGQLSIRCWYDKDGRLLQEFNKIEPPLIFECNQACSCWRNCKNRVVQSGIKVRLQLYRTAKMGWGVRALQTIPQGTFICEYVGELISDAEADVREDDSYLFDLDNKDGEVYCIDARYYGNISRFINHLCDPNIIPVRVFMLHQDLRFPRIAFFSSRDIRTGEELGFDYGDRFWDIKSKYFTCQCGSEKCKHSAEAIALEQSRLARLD
Outline: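 Readings reflect AlphaScreen signal from monomethyl-H3K9 antibody detection. HMT at 20 nM; substrate b-H3K9 500 nM; cofactor SAM 20 uM; 2 h RT reaction; compounds tested as titrations in qHTS with 15 min preincubation.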
On the % scale 0 is the no-effect control and ±100 the full control effect; potency means the concentration at half of the fitted maximal effect.

activity, negative = inhibition, inactive:
CCCNC(=O)CCn1cc(-c2ccc(OC)cc2)nc1CCN -5.65% [at 2.33 µM]
COc1cccc(CNC(=O)CN2C(=O)NC(Cc3ccccc3)(c3ccccc3)C2=O)c1 (stereo not given) -1.58% [at 12.7 µM]
Cc1ccc(C(=O)Nc2ccc(OCc3cc(=O)n4c(C)csc4n3)cc2)cc1 4.04%
CCC(=O)N1CCN(c2ccccc2NC(=O)COc2cccc(C)c2C)CC1 14.4% [at 102 µM]
COc1ccccc1NC(=O)Cn1cnc2ccc(S(=O)(=O)N3CCC(C)CC3)cc2c1=O -0.173%
CCOC(=O)c1ccc(NC(=O)Cc2cccs2)cc1 23% [at 102 µM]
CCOc1ccc(CNC(=O)Cn2cc3c(n2)-c2c(oc(C(=O)N4CCCC4)c2C)CC3)cc1 -35.9%
Cc1ccc(NC(=O)NC(C)c2c(-n3cccc3)sc(C)c2C)c(C)c1 (stereo not given) 10.6%
CCOc1ccccc1C(=O)NCc1ccc2c(c1)CCN2C(=O)c1ccc(F)cc1 -0.689%
CC(=O)N[C@@H](C)C(=O)N1CCC(n2nccc2NC(=O)CCCc2ccccc2)CC1 16.2% [at 102 µM]
Cc1c(NS(=O)(=O)c2ccc(Cl)cc2)c(=O)n(-c2ccccc2)n1C 9.47%
COc1ccc(CCNC(=O)c2ccc(CSCc3ccc(C)cc3)o2)cc1OC -41.2%
CCc1ccc(NC(=O)CCCc2nnc3n(CCCOC)c(=O)c4sccc4n23)cc1 -5.06%
COc1ccc(OCC(O)CNC(=O)Nc2ccc(Cl)cc2)cc1 (stereo not given) -15.8% [at 102 µM]
C=Cc1ccc(Cn2c(C(=O)OC)cc3sc(C)cc32)cc1 62.5%
O=C(OCc1cc(=O)n2nc(C3CC3)sc2n1)c1ccccc1Cl 0.251%
C[C@@H]1O[C@@H](OC[C@H]2O[C@@H](Oc3c(-c4ccc(O)cc4)oc4cc(O)cc(O)c4c3=O)[C@H](O)[C@@H](O)[C@@H]2O)[C@H](O)[C@H](O)[C@H]1O 4.77% [at 12.7 µM]
CC(C)N(C(=O)CN1CCN(S(=O)(=O)c2ccc(Br)s2)CC1)C(C)C 17.1% [at 2.33 µM]
COc1cc(OC)c(NC(=O)C2CCCN2C(=O)OCc2ccccc2)cc1Cl (stereo not given) 16.8% [at 102 µM]
Cc1cc(C)cc(NC(=S)NCc2ccc(F)cc2)c1 -8.23%
CN(C)CCCNC(=O)c1ccc2[nH]c3ccccc3c2c1 38.1% [at 0.501 µM]
O=C(CN1CCN(c2ccc(Cl)cc2)CC1)N1CCCC1 12.3%
O=C(COc1ccccc1F)OCc1cc(=O)n2nc(C3CCCCC3)sc2n1 8.46%
CCn1cc(C(=O)OCC(=O)Nc2cccc(C)c2)c(=O)c2ccc(C)nc21 -4.25% [at 102 µM]
CN(CC(=O)NCCc1ccc(F)cc1)CC(=O)Nc1ccc(F)c(F)c1F -24.2% [at 102 µM]
O=C(/C=C/c1ccc(Cl)cc1)Nc1ccc(S(=O)(=O)Nc2ncccn2)cc1 0.147% [at 102 µM]
CN(C(=O)CN1C(=O)NC(C)(CCc2ccccc2)C1=O)c1ccccc1 (stereo not given) -6.99% [at 102 µM]
Cc1ccc(NC(=O)CSc2nc3ccccc3c3nc(CCn4cncc4C)nn23)cc1F -31.7%
Cc1ccc([C@@H]2CC=C(C(=O)O)[C@H](c3cccc(Cl)c3)N2S(=O)(=O)c2ccc(C)cc2)cc1 3.76% [at 2.33 µM]
Cc1cccc(C)c1-n1ncc(C(=O)NCCCN2CCCCC2)c1C1CCN(C(=O)OC(C)(C)C)CC1 -25%
Cc1ccccc1CSc1nc(-c2ccccc2)nc2c1Cc1c(CO)cnc(C)c1O2 0.451%
O=C(O)c1ccc(Nc2nc(-c3ccccc3)c3cc(Br)ccc3n2)cc1 -2.63%
CC(C)(C)C1CCc2c(sc(NC(=O)c3ccccc3F)c2C(=O)N2CCCCC2)C1 (stereo not given) 6.27%
Cc1cccc(C)c1NC(=O)COC(=O)c1ccccc1O 16.4% [at 102 µM]
O=C(CCn1c(=O)c2ccccc2n(Cc2ccc(Cl)cc2)c1=O)NCc1ccc2c(c1)OCO2 -6.19%
CC(O)c1ccc(OCCN(C)c2ccccn2)cc1 (stereo not given) -1.26% [at 2.33 µM]
CCCC(=O)C1CCN(Cc2ccccc2)CC1 -1.84% [at 102 µM]
O=C1C2CCCN2C(=O)N1CCCCN1CCN(c2cccc(C(F)(F)F)c2)CC1 (stereo not given) 2.49% [at 0.501 µM]
CCN(CCCNC(=O)c1cc2c(=O)n(CC)c3ccccc3c2s1)Cc1ccccc1 2.01%
Cc1ccc(CSc2nc(-c3ccccc3)c(C#N)c(=O)[nH]2)cc1 16.7% [at 2.33 µM]
CCOC(=O)Cc1csc(NC(=O)Nc2ccccc2)n1 6.91%
COc1ccccc1-c1oc2ccccc2c1C#CCCCCO 7.94% [at 0.501 µM]
O=C(CN1CCSc2ccccc21)N1CCN(c2ccccc2)CC1 -30.2%
CC(OC(=O)c1cc2ccccc2o1)C(=O)Nc1ccc(N2CCOCC2)cc1 (stereo not given) -43.1% [at 12.7 µM]
COc1cc(C2C3C(=O)N(c4ccccc4)C(=O)C3ON2c2ccccc2)ccc1O (stereo not given) 12.5%
COc1cc(CN2CC(C)CC(C)C2)cc([N+](=O)[O-])c1O (stereo not given) -17.7%
Cc1ccc(COC(=O)CN2C(=O)NC3(CCCC3)C2=O)cc1 -12.1% [at 12.7 µM]
CC(=O)N1c2ccccc2CC1C(=O)N1CCN(c2ccc(F)cc2)CC1 (stereo not given) 19.9%
O=S(=O)(NCCCCCCNS(=O)(=O)c1c(F)cccc1F)c1ccc2c(c1)OCCO2 21.9% [at 2.33 µM]
O=c1[nH]nc(CSCc2ccccc2Cl)[nH]1 -25.8%
COCCn1c(C)cc(C(=O)COC(=O)CNC(=O)c2ccco2)c1C 26.7%
CCc1ccccc1NC(=O)Cn1c(=O)n(-c2cccc(C)c2)c(=O)c2c1c1cc(OC)ccc1n2C 0.155%
Cc1ccccc1CSc1nnc(-c2cccnc2)n1N 3.07% [at 12.7 µM]
O=C(CCCN1C(=O)/C(=C/c2ccco2)SC1=S)Nc1ccccc1 -21.4%
CC1CCN(C(=O)c2cccc(S(=O)(=O)N3CCCc4ccccc43)c2)CC1 10.4% [at 2.33 µM]
COc1ccc(Cn2c(C(=O)O)c(CNCCc3cccs3)c3ccc(OC)cc32)cc1 6.08%
Cc1cccc(C(CC(=O)NCC2(c3ccccc3)CCCC2)c2ccccc2)c1O (stereo not given) 1.08%
Cc1cccc(NC(=S)N2CCC(c3nc4ccccc4s3)CC2)c1 30.9% [at 0.501 µM]
COc1ccc(N(C)C(=O)C2CCN(S(=O)(=O)c3cc(Br)cc4c3N(C(C)=O)CC4)CC2)cc1 8.09%
CCc1ccc(CNC(=O)c2ccc(CS(=O)c3ccc(Br)cc3)o2)cc1 (stereo not given) -1.56%
O=C(CCc1nc(-c2ccccc2)no1)Nc1cccc(C(=O)NC2CC2)c1 -5.9% [at 12.7 µM]
Cc1ccc(/C=C2/SC(=S)N(CCC(=O)NCCCN3CCOCC3)C2=O)cc1 14.4% [at 102 µM]
COc1cc(OC)cc(C(=O)Nc2nnc(SCC(=O)NCC3CCCO3)s2)c1 (stereo not given) 3.54%
CCOC(=O)c1oc2c(CN3CCN(C)CC3)c(O)ccc2c(=O)c1-c1ccc(Br)cc1 -3.73%
COc1cccc(CC(=O)Nc2nc(-c3ccc(OC)c(OC)c3)cs2)c1 -6.69% [at 102 µM]
O=C(Nc1cc(C(F)(F)F)ccc1Cl)c1ccc2c(c1)CCN2S(=O)(=O)c1ccccc1 4.92%
CCN(CC)CCCC(C)Nc1ccnc2cc(Cl)ccc12 (stereo not given) -36.5% [at 2.33 µM] and 28.9% [at 12.7 µM]
Cc1ccccc1N1CC(C(=O)Nc2ccc(S(=O)(=O)N3CCCC3)cc2)CC1=O (stereo not given) 20.1% [at 2.33 µM]
CCOc1ccccc1NC(=O)C1CCC(CNc2c(N3CCOCC3)c(=O)c2=O)CC1 (stereo not given) -5.96% [at 102 µM]
COc1ccc(CNC(=O)/C(C#N)=C/c2cccc(OC)c2OC)cc1 44% [at 0.501 µM]
O=C(Nc1ccc(Cl)cc1)N1CCc2[nH]c3ccccc3c2C1 9.49% [at 102 µM]
O=[N+]([O-])c1ccccc1OCCCCN1CCCCC1 -12.4% [at 102 µM]
CCCOc1ccc(N/C=C/C(=O)C(C)(C)C)cc1 3.27% [at 102 µM]
O=C(/C=C/Nc1ccccc1OC(F)(F)F)C(F)(F)F 3.53% [at 102 µM]
COc1ccc(-c2cn3c(n2)sc2cc(C(=O)Nc4ccc(F)cc4)ccc23)cc1 2.76%

Potency, active:
Cc1nc(-c2ccc([N+](=O)[O-])cc2)c(-c2ccccc2)o1 15.8 µM
CCN(CC)S(=O)(=O)c1ccc(CNC(=O)CN2C(=O)NC3(CCc4ccccc43)C2=O)cc1 (stereo not given) 28.2 µM
COc1ccc(C(=O)NC(=S)NNC(=O)c2c(-c3ccccc3)noc2C)cc1 5.62 µM
O=C(NCc1ccc(Cl)cc1)c1cc2c(nc3sccn32)s1 35.5 µM
CCOC(=O)C1=C(O)/C(=C/c2cc(C)n(-c3ccccc3)c2C)N=C1C 50.1 µM
O=C(O)C(c1ccccc1)N1C(=O)/C(=C\c2ccc(-c3cccc(Cl)c3)o2)SC1=S (stereo not given) 39.8 µM
NC(=S)c1ccc(C(N)=S)o1 44.7 µM
COc1cccc2sc(N(CCCN(C)C)C(=O)C(c3ccccc3)c3ccccc3)nc12 6.31 µM
COCCN(CCOC)c1nc(N)c2c(N)nc3c(c2c1C#N)CC(=O)N3Cc1ccc(Cl)cc1 17.8 µM
Cn1c2ccccc2c2cc(/C=C(\NC(=O)c3ccccc3)C(=O)NCC(=O)O)ccc21 50.1 µM
O=C(CSc1ccc(-c2ccco2)nn1)NCc1ccc2c(c1)OCO2 31.6 µM
Fc1ccc(OCc2nn3c(Cn4nnc5ccccc54)nnc3s2)cc1 11.2 µM
COC(=O)/C=C\C(=O)Nc1cccc([N+](=O)[O-])c1 1.41 µM
CCOC(=O)CNC(=O)CSc1nnc(COc2ccc(Cl)cc2)n1CC 20 µM
CCCn1c(SCC(=O)c2ccc3c(c2)OCCO3)nnc1C(C)C 44.7 µM
O=C(NC(=S)Nc1ccc(Cl)c(C(=O)O)c1)c1cncc(Br)c1 44.7 µM
O=C(CN1CCN(S(=O)(=O)/C=C/c2ccccc2)CC1)Nc1ccc(N2CCOCC2)cc1 35.5 µM
CCN(CC)CCCC(C)Nc1ccnc2cc(Cl)ccc12 (stereo not given) 25.1 µM
Cc1c(C2=CCN(S(=O)(=O)c3ccc(Cl)cc3)CC2)c2ccccc2n1C 44.7 µM
CCc1nc(C)ccc1OCC(=O)N(CC)CC 28.2 µM
